# Experimental data published in PubChem BioAssay.
# The source made the active and inactive calls.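 Rule for the calls, unless noted: active = visual image review flags a hit and inhibition of aggregation exceeds 20%; inconclusive = visual hit but inhibition at or below 20%; inactive = no hit on visual image review.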
# Columns and labels:
# [1] = inhibitors of TNFa-induced NFkB p65 translocation, primary screen, imaging, HUVEC, MLSMR starter and 10KST1 sets (AID 438;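 active = inhibition above 20% together with a positive visual image hit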;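 note: compound added about 3h40 before a 20 min TNFalpha stimulation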;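 for inhibition: signal is the nuclear over cytoplasmic p65 intensity ratio per well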); settings: HUVEC TNFa-induced p65 nuclear translocation; cell count: measured here: nuclei count (cytotoxicity indicator), at 2.08 µM; inhibition: at 2 µM, stronger effect = higher value, 0% TNFa-plus-vehicle, 100% no-TNFa wells
# [2] = reduction of polyQ htt aggregates in cells – imaging, exon1htt(103Q)mCFP cells, high-content imaging, primary screen (AID 483); settings: exon1htt(103Q)mCFP cell line, aggregate imaging, at 2 µM; inhibition of aggregation: stronger effect = higher value; nuclei count: measured here: cell count, toxicity;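 note: compound exposure lasted 3 days before fixation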;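 for nuclei count: percent of the per-plate median nuclei count of sample wells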
# [3] = endothelial E-selectin expression blockers – imaging, HUVEC, immunofluorescence, MLSMR starter and 10KST1 sets, primary screen (AID 487;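 active = visually confirmed hit in the image check and inhibition above 20%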;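 for inhibition: signal is fraction of cell area covered by stained E-selectin grains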;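 for nuclei count: 100% = median nuclei count of all wells on the same plate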); settings: HUVEC TNFalpha-induced E-selectin immunofluorescence imaging, at 2 µM; inhibition: stronger effect = higher value; nuclei count: measured here: cell number, toxicity
# [4] = Primary imaging screen for DUSP6 inhibitors that restore phospho-Erk in transfected HeLa cells, chemical complementation (AID 609;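 active = compounds giving at least 50% inhibition in the cell-based MKP-3 phosphatase rescue imaging test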;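 for inhibition: phospho-Erk level distribution per well compared with pooled transfected vehicle control wells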); settings: HeLa MKP-3 transfected, phospho-Erk imaging KS statistic, at 10 µM, cells stimulated with TPA for 15 min
# [5] = biological target: Dual specificity protein phosphatase 6 (Homo sapiens) (UniProt Q16828); assay: as above; settings: HeLa MKP-3 transfected, phospho-Erk imaging KS statistic; at 10 µM; stronger effect = higher value; cells stimulated with TPA for 15 min
# Sequence of Dual specificity protein phosphatase 6 (Homo sapiens) (Q16828 whole entry, looked up): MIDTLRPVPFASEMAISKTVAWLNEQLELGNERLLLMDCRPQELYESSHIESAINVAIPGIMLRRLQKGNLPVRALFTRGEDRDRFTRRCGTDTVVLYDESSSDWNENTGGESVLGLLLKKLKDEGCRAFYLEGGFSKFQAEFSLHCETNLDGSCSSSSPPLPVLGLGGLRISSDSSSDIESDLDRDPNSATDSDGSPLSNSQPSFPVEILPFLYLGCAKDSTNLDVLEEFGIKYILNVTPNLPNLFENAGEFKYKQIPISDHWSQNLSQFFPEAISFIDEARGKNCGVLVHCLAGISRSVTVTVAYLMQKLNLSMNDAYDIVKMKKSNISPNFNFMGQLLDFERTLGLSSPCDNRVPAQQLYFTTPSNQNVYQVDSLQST
# [6] = biological target: Voltage-gated potassium channel subunit beta-2 (Rattus norvegicus) (UniProt P62483); assay: inhibitors of rat Kvbeta2 reductase activity – biochemical, NADPH fluorescence, primary screen (AID 622;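 active = fluorescence slope higher than the sample average by over 3 SD, cut at about -0.22 in these data, passing the limit was not always enough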;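 note: slope of raw intensity against log time taken from 70 to 1610 s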); settings: recombinant KvBeta, 4-cyanobenzaldehyde reduction, at 10 µM, stronger effect = higher value
# Sequence of Voltage-gated potassium channel subunit beta-2 (Rattus norvegicus) (P62483 whole entry, looked up): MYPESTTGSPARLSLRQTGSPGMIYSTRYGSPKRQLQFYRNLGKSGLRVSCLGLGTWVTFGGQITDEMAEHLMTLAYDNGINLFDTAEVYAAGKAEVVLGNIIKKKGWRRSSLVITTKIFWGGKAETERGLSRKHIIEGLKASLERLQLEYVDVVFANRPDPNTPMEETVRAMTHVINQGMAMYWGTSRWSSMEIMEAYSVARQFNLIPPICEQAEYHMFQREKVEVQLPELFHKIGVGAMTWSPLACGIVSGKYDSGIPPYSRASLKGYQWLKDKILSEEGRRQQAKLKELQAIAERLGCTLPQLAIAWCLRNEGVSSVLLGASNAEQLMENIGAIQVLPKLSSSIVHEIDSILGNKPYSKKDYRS
# [7] = biological target: Voltage-gated potassium channel subunit beta-2 (Rattus norvegicus) (UniProt P62483); assay: enhancers of rat Kvbeta2 NADPH turnover – biochemical, NADPH fluorescence, primary screen (AID 623;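 active = NADPH fluorescence slope more negative than the mean of all samples by about 3 SD, 99.7% confidence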;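 note: fluorescence intensity change per second fitted from 20 to 320 s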); settings: Recombinant KvBeta, NADPH fluorescence decrease slope, 10 min; at 10 µM; stronger effect = lower value
# [8] = biological target: Alpha-2C adrenergic receptor (Homo sapiens) (UniProt P18825); assay: compounds altering alpha2C-coupled GIRK flux – cell-based, HEK293 alpha2C/GIRK1/2, thallium flux, primary screen (AID 624;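 active = fluorescence slope after compound addition differing from the mean of all screened samples at 99.7% confidence, in either direction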;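 note: slope of fluorescence ratio to pre-addition baseline per second over 15 to 24 s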); settings: thallium flux BTC fluorescence, at 10 µM, actives lie on both sides
# Sequence of Alpha-2C adrenergic receptor (Homo sapiens) (P18825 whole entry, looked up): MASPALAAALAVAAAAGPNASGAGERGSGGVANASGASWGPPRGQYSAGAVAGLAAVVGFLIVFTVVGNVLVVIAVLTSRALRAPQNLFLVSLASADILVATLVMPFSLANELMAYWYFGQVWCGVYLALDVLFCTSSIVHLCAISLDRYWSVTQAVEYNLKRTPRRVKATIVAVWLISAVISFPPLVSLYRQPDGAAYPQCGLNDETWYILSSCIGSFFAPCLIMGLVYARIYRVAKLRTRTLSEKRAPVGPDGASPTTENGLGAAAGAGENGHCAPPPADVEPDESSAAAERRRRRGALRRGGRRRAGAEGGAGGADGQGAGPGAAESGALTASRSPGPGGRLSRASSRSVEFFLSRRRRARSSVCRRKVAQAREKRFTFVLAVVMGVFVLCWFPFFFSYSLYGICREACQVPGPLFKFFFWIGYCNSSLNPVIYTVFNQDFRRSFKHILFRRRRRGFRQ
# [9] = inhibitors of larval lipid processing in zebrafish, primary screen, whole organism, PED6 fluorescence, gall bladder and intestine (AID 686;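 active = a full or partial loss of lipid-probe fluorescence in the fish gall bladder, intestine or both, judged by eye; inactive = no fluorescence loss, or compound toxic to the fish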;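 note: larvae 5 to 7 days old with five fish per well; signal comes from phospholipase A2 cleavage of quenched PED6 carried via bile; overnight exposure to compound and PED6 before scoring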); settings: Zebrafish larvae PED6 lipid processing, fluorescence scoring; screened at 20 µM (by protocol)
# [10] = loss of swimming-algae plug formation – whole organism, Chlamydomonas reinhardtii, WT vs cilia-less mutant, absorbance, 96-well, primary screen (AID 463189;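 active = inhibition at or above 50% relative to wild type and mutant plate controls; inactive = inhibition below 50%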;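 note: 0% = wild type cc124 cells in DMSO and 100% = ciliumless bld1 mutant cells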); settings: Chlamydomonas reinhardtii gravitaxis, OD600 absorbance, 2 days; at 10 µM; stronger effect = higher value
# [11] = blockers of RIG-like receptor reporter activation – cell-based, Sendai virus stimulus, luciferase, 10K MLSCN set, TLR/RLR signaling modifier project, primary screen (AID 602276;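 active = inhibition at or above 50% at 10 µM; inactive = inhibition below 50%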;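 note: firefly luciferase from ISG56 promoter only with Renilla not read in this screen; 0% = Sendai virus plus DMSO and 100% = medium plus DMSO without virus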); settings: HEK293 RL24 IRF3 luciferase reporter, at 10 µM, stronger effect = higher value
# [12] = TLR3 IRF3 reporter activation blockers – cell-based, poly I:C stimulus, luciferase, 10K MLSCN set, primary screen (AID 602277;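 active = inhibition of the reporter signal at or above 50%; inactive = inhibition below 50%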); settings: HEK293-TLR3 RL24 IRF3 luciferase reporter, at 10 µM, stronger effect = higher value
# [13] = biological target: Muscarinic acetylcholine receptor M4 (Homo sapiens) (UniProt P08173); assay: M4-linked GIRK flux change, two-sided – cell-based, HEK293 M4/GIRK, thallium flux, BTC-AM, M4 allosteric agonist project, primary screen (AID 625;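 active = fluorescence slope after compound addition differing from the mean of all tested samples at 99.7% confidence, mostly higher but some lower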;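 note: thallium influx through GIRK channels coupled to M4 in HEK293 cells with BTC-AM dye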); settings: at 10 µM, actives lie on both sides
# Sequence of Muscarinic acetylcholine receptor M4 (Homo sapiens) (P08173 whole entry, looked up): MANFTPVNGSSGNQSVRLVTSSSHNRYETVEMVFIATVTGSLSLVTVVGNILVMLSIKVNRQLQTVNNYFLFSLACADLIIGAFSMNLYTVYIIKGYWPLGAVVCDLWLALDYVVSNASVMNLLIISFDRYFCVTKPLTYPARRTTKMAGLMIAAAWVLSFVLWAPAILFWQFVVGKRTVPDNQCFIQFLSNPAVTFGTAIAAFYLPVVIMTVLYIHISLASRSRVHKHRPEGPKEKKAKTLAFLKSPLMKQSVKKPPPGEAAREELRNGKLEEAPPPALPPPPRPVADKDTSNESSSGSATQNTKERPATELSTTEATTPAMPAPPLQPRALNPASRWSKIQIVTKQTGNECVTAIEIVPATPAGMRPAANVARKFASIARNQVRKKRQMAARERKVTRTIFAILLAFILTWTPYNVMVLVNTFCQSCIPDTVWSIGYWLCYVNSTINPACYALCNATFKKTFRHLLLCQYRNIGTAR
# [14] = measured here: cell density z-score
# [15] = measured here: nuclear c-Myc green intensity z-score
# [16] = measured here: nuclear pErk red intensity z-score, stronger effect = higher value
SMILES,cell count [1],inhibition [1],inhibition of aggregation [2],nuclei count [2],inhibition [3],nuclei count [3],"z-score [4, 14]","z-score [4, 15]","z-score [4, 16]",inhibition [5],fluorescence slope [6],NADPH fluorescence slope [7],slope [8],outcome [9],inhibition [10],inhibition [11],inhibition [12],fluorescence slope [13]
C[N+](C)(C)CCOP(=O)([O-])OC[C@H](O)CO,713,-2.4% (inactive),-22.9% (inactive),105%,-60.7% (inactive),109%,0.542,0.427,-0.871,15.3% (inactive),-0.472 (inactive),-5.7e-05 (inactive),0.00513 (inactive),inactive,27.2% (inactive),-4.92% (inactive),-2.18% (inactive),
NC(N)=NC(N)=NCCc1ccccc1,589,-4.3% (inactive),-8.6% (inactive),93.2%,-58.8% (inactive),108%,-1,-0.445,-0.339,-2.46% (inactive),-0.439 (inactive),-1.7e-05 (inactive),0.004 (inactive),inactive,-5.62% (inactive),10.9% (inactive),30.4% (inactive),
c1ccc(Cc2nnc3n2CCCCC3)cc1,427,-7.4% (inactive),0.9% (inactive),104%,-122% (inactive),114%,-1.13,-0.00465,-0.441,-0.608% (inactive),-0.55 (inactive),-4.5e-05 (inactive),0.0052 (inactive),inactive,22.9% (inactive),13.8% (inactive),22.9% (inactive),
CC(C)(C)OC(=O)N1CC=C2C(C#N)=C(N)C(C#N)(C#N)[C@H](c3cccnc3)[C@H]2C1,461,-13.5% (inactive),45.1% (active),70.7%,28.8% (inactive),112%,-1.09,-0.413,0.348,-0.624% (inactive),-0.387 (inactive),-4.5e-05 (inactive),0.00436 (inactive),inactive,2.34% (inactive),11.2% (inactive),10.3% (inactive),
CCOC(=O)c1ccc(N=Cc2nc(-c3ccccc3)oc2OC(C)=O)cc1,794,-6.6% (inactive),-2.7% (inactive),98.2%,-0.4% (inactive),120%,0.0584,0.0892,-0.36,11.3% (inactive),-0.395 (inactive),-5.5e-05 (inactive),,inactive; toxic,23.8% (inactive),4.63% (inactive),11.1% (inactive),0.00761 (inactive)
